{"source": "PubChem BioAssay AID1347426", "about": "(Functional Genomics Laboratory (NCATS/FGL), 2020)", "note": "The campaign covered roughly 31,000 sequences. About 1,400 (4.5%) were called active. Only a selection was taken, and actives are over-represented in it overall. Values without a mark were called inactive.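 The calls were made as follows: active = median seed-adjusted z-score above 1 or below -1; inactive = the rest.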", "data": [{"test": "Novel Modifiers of Survival Motor Neuron (SMN) Protein: Gene Identification via Genome-wide siRNA Screen;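 also: luminescence tracks full-length SMN protein made from the SMN2 reporter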", "conditions": "HEK293T SMN2-luciferase reporter, siRNA knockdown, 72 h; actives lie on both sides", "in_short": "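Steps: spot 1 pmol siRNA, add Lipofectamine RNAiMax in serum-free DMEM, seed HEK293T SMN2–luciferase reporter cells; incubate 72 h at 37 °C; add ONE-Glo; normalize luminescence to control siRNA, log10, MAD. Candidates: |MAD| > 1.0.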", "values": [{"sequence": "AGGAGAUCGUCGACCUGGUTT against TUBA3C", "median seed-adjusted z-score": -0.0806}, {"sequence": "CAUUCGAUCUAGCAAAUUATT against TUBB1", "median seed-adjusted z-score": -0.289}, {"sequence": "CAACGAUGGUGUACUACAATT against ABCC9", "median seed-adjusted z-score": 0.376}, {"sequence": "CCCAGAUCAUAUACUCCUATT against LYPLAL1", "median seed-adjusted z-score": -0.425}, {"sequence": "GUAGGUGAGUGGAAAUUCATT against DRD2", "median seed-adjusted z-score": -0.0273}, {"sequence": "CCCUCAAGGUACAAACAUUTT against POLD1", "median seed-adjusted z-score": -0.715}, {"sequence": "GGAUGAGAAGGAUAAUGAUTT against IRF6", "median seed-adjusted z-score": "-1.79 (active)"}, {"sequence": "GGCAGAUGAUGGUAUCACATT against CNGA4", "median seed-adjusted z-score": 0.125}, {"sequence": "CACCUGUUCGUGUCCUUCATT against SCTR", "median seed-adjusted z-score": -0.352}, {"sequence": "GUCGAGUUGUAUCGCAUUATT against COX4I1", "median seed-adjusted z-score": -0.39}, {"sequence": "GAUCGUCUGCUGAAUACAATT against NASP", "median seed-adjusted z-score": 0.133}, {"sequence": "GAUUGUCUUCGGUCUAUUATT against STAM", "median seed-adjusted z-score": 0}, {"sequence": "GCUCGGUGGUUGAUAAUCATT against SLC22A10", "median seed-adjusted z-score": -0.0897}, {"sequence": "GGAACACCCGUUUAACAAATT against ASH2L", "median seed-adjusted z-score": -0.464}, {"sequence": "CAGAGUAUGUAAAUAGACATT against CAPRIN1", "median seed-adjusted z-score": "1.36 (active)"}, {"sequence": "GGACAAGAACGGAAUUUCATT against SCLY", "median seed-adjusted z-score": 0.00396}, {"sequence": "GGUCUUUGAUGCGAAGUUATT against DOCK2", "median seed-adjusted z-score": 0.151}, {"sequence": "GGUCUAAACUUGAUCCAAATT against CCAR1", "median seed-adjusted z-score": "-1.18 (active)"}, {"sequence": "GCUUAUGGUUGAUCAGUUATT against RNF7", "median seed-adjusted z-score": "-1.18 (active)"}, {"sequence": "ACACCAGCCUUGCACCUGATT against NCR1", "median seed-adjusted z-score": -0.26}, {"sequence": "AGAACAACCUGGACUAUAUTT against PPP5C", "median seed-adjusted z-score": 0.473}, {"sequence": "GGCACUCAGCGCAAGAAGATT against TIGD5", "median seed-adjusted z-score": 0}, {"sequence": "CAUAACCACUUUAAAGUCATT against GAB1", "median seed-adjusted z-score": 0.373}, {"sequence": "GGACCAUAAUCAAUGUAGATT against ZNF585A", "median seed-adjusted z-score": -0.168}, {"sequence": "AGGCAUUCCUCGGAAGUCATT against SMAD7", "median seed-adjusted z-score": -0.25}, {"sequence": "GCCUCUAUUUGAUAAGCGATT against NAP1L1", "median seed-adjusted z-score": 0.263}, {"sequence": "CUAGAGUCGCUGUUGAAGATT against DRAP1", "median seed-adjusted z-score": "1.08 (active)"}, {"sequence": "CCAUCCUGAUAAGAACCCATT against DNAJA1", "median seed-adjusted z-score": -0.00548}, {"sequence": "GAGCAGGUGUUAUUAUGGATT against CLCN3", "median seed-adjusted z-score": -0.0801}, {"sequence": "GGAGAAUGCAAUCCGCUUATT against SVIL", "median seed-adjusted z-score": 0.0852}, {"sequence": "GAAAGGCUUUGACCAAUCUTT against ZNF319", "median seed-adjusted z-score": 0.256}, {"sequence": "CGUCCUAAUCUCAAUCUUATT against CD200", "median seed-adjusted z-score": -0.0135}, {"sequence": "GGAUGAUUCGGAAGGUGAATT against ZNF467", "median seed-adjusted z-score": 0}, {"sequence": "GGACGAUGCUGAUACGGUATT against NOP2", "median seed-adjusted z-score": "1.15 (active)"}, {"sequence": "CAACCAGACUAUUCGGACATT against PPP1R10", "median seed-adjusted z-score": "1.41 (active)"}, {"sequence": "GGAACUACCAGAUCGGGAATT against MYO9B", "median seed-adjusted z-score": -0.0287}, {"sequence": "GGAUAGAUGUUUCUAUCAATT against SUZ12", "median seed-adjusted z-score": "-1.65 (active)"}, {"sequence": "GCCGUAUAAGUGUCAAGCATT against ZNF57", "median seed-adjusted z-score": 0}, {"sequence": "UGGAAUCUGUGGUAAAGAATT against HGS", "median seed-adjusted z-score": "1.16 (active)"}, {"sequence": "GGACGAGACUCAGAGUCAUTT against CD93", "median seed-adjusted z-score": -0.0879}, {"sequence": "AGUCUGUUGGUGCACAAAATT against MDM2", "median seed-adjusted z-score": 0.258}, {"sequence": "GCAUCGCAAGAGCUGCAAATT against DPYD", "median seed-adjusted z-score": -0.112}, {"sequence": "CCAGCCCACUCAUCUCAUUTT against SNX30", "median seed-adjusted z-score": -0.157}, {"sequence": "GGAUGGACAUGUCAAAUCUTT against RBL1", "median seed-adjusted z-score": -0.0547}, {"sequence": "GGACUUACCUCAAUCAGAUTT against ZDHHC13", "median seed-adjusted z-score": -0.381}, {"sequence": "GCCUCACCUCAAUUGCAAATT against ANP32D", "median seed-adjusted z-score": -0.714}, {"sequence": "GGAAACUCGUGGACUAUGATT against BIN2", "median seed-adjusted z-score": 0.205}, {"sequence": "GCAUUAGGUUCACUAAAUATT against GPR160", "median seed-adjusted z-score": -0.278}, {"sequence": "GACCGUUUAAUGAAGCUUUTT against SPTLC2", "median seed-adjusted z-score": 0}, {"sequence": "GCAUUGUCUCUCUUAUGUUTT against SYVN1", "median seed-adjusted z-score": "-1.41 (active)"}, {"sequence": "GGCAUGAAUUUGAACUGUATT against CA8", "median seed-adjusted z-score": 0.172}, {"sequence": "CACAAGCAAGUUCAAAUAATT against FCRL4", "median seed-adjusted z-score": -0.39}, {"sequence": "UGAACGCAGUCAUCCGGAATT against MAPK15", "median seed-adjusted z-score": 0.0724}, {"sequence": "GCAAGAUAGCUCAACCCAATT against ADAMTS12", "median seed-adjusted z-score": -0.0721}, {"sequence": "CAGUCAAGCUUGGAGUUAATT against SYTL3", "median seed-adjusted z-score": 0.236}, {"sequence": "GGAGAAAAACUAUAUGAAUTT against ZNF585B", "median seed-adjusted z-score": 0.158}, {"sequence": "ACAAUGAAGUUCUCCCUGATT against PCGF1", "median seed-adjusted z-score": 0.508}, {"sequence": "GGCUAUUACUCAGUACAGATT against TLN1", "median seed-adjusted z-score": -0.0619}, {"sequence": "AAGACGAACUUGAGCUGGATT against MAPK8IP1", "median seed-adjusted z-score": 0.576}, {"sequence": "GCAUGACCAUAAGAUCCUATT against NUAK2", "median seed-adjusted z-score": -0.0601}, {"sequence": "GAUCUACACUUGGAUGGAUTT against SAP18", "median seed-adjusted z-score": "2.14 (active)"}, {"sequence": "CGCUGAAGUUUGUCCCUAATT against SEPX1", "median seed-adjusted z-score": -0.0545}, {"sequence": "GGCUAGCCCUAGUAUGGAATT against CCAR1", "median seed-adjusted z-score": "-1.18 (active)"}, {"sequence": "GGAUUAGUGAUUAUAUGGATT against NPAS3", "median seed-adjusted z-score": -0.0316}, {"sequence": "GAAGUUCUCUUUACAACCATT against RFX2", "median seed-adjusted z-score": 0.271}, {"sequence": "GGAAGACUAGGAAUCGGAATT against NYX", "median seed-adjusted z-score": 0.0685}, {"sequence": "GCUGCGUCAUUUUCGAAAATT against MOXD1", "median seed-adjusted z-score": -0.162}, {"sequence": "GAAUGGGUCUUGUAAAUCATT against PPAT", "median seed-adjusted z-score": "-1.51 (active)"}, {"sequence": "GCAAGAGAAUUAGAUCAGATT against SLC16A12", "median seed-adjusted z-score": 0.0219}, {"sequence": "AGCCCGUGAUGUACACGUATT against COL8A1", "median seed-adjusted z-score": -0.848}, {"sequence": "GCCCAGUUGCUUAACGAAUTT against ACVR2A", "median seed-adjusted z-score": -0.22}, {"sequence": "GCAUUAACCCAAUUGCUCUTT against EDNRB", "median seed-adjusted z-score": 0.119}, {"sequence": "CAAACAAUAUGAGAGUGUUTT against IL7", "median seed-adjusted z-score": 0.253}, {"sequence": "GGCUUUUUAGAUUUCGAAATT against TIGD7", "median seed-adjusted z-score": -0.116}, {"sequence": "CCACAAUAUCUCUAACAGATT against GUCY1A2", "median seed-adjusted z-score": -0.186}, {"sequence": "GGAGGAUCAAUUUAUCAGATT against VDAC2", "median seed-adjusted z-score": 0.648}, {"sequence": "CUAGUGAUCUUUUAGAGUUTT against CSGALNACT2", "median seed-adjusted z-score": 0.236}, {"sequence": "CUAUUUUACCUUUACAAGATT against ALDH1A2", "median seed-adjusted z-score": 0.564}, {"sequence": "CCAACCUAAUUAUGGAGGATT against PCDHGB4", "median seed-adjusted z-score": 0.176}, {"sequence": "ACUCCAACCGUACCCUUUATT against PPT2", "median seed-adjusted z-score": 0.0334}, {"sequence": "CCAAGAUGAGUAUAAAACATT against HRC", "median seed-adjusted z-score": "1.06 (active)"}, {"sequence": "AUCCUUCCCUGAAUCAUCATT against KLRC2", "median seed-adjusted z-score": -0.472}, {"sequence": "CUGUUGGUAUUGUCCACAATT against MAL", "median seed-adjusted z-score": 0.0733}, {"sequence": "GGAAUGCUCCAAAAUGGGATT against FKBP1B", "median seed-adjusted z-score": -0.561}, {"sequence": "AGAGGUUUGGCAGAAAUACTT against NPFF", "median seed-adjusted z-score": -0.631}, {"sequence": "CCGUCUAUAUGGAGUCUUUTT against ROR1", "median seed-adjusted z-score": -0.0044}, {"sequence": "AGAACUGCGUGACUAUACATT against ZNF417", "median seed-adjusted z-score": 0.0205}, {"sequence": "GCAUCUAUGUAACAAAGAUTT against DLG4", "median seed-adjusted z-score": -0.498}, {"sequence": "CCAAAUUCCGCUCUCAUGATT against SFRS9", "median seed-adjusted z-score": -0.144}, {"sequence": "GAAUCCUCCCAAUUGAUCATT against LSG1", "median seed-adjusted z-score": "1.31 (active)"}, {"sequence": "UCAGUUUGCUGAGAACGAATT against TCEB1", "median seed-adjusted z-score": "1.08 (active)"}, {"sequence": "CUAUGGUAGCGACACUGCATT against LILRB1", "median seed-adjusted z-score": 0.539}, {"sequence": "GCAGCAAAGGAAACCUAAATT against KLRC3", "median seed-adjusted z-score": 0.833}, {"sequence": "UGCCCGCUGUAGAUGAGAATT against APOC2", "median seed-adjusted z-score": -0.0599}, {"sequence": "CAGUGUGGAUACUAAUAAATT against PMVK", "median seed-adjusted z-score": 0.269}, {"sequence": "GCACAAAUCUCAAUAUUCATT against GPSM3", "median seed-adjusted z-score": -0.641}, {"sequence": "CCCUUAGACUCUAAGCCCATT against HSD17B14", "median seed-adjusted z-score": 0.386}, {"sequence": "CAGUUUCAACUUUAUCAGATT against RNF144B", "median seed-adjusted z-score": 0.642}, {"sequence": "GCAUAUGACUUGUAUUCCUTT against TFB2M", "median seed-adjusted z-score": 0.206}, {"sequence": "GUUUGAUGGUGAUAAGAAATT against PGD", "median seed-adjusted z-score": "-1.55 (active)"}, {"sequence": "GCCUUCACGUCUGAACAUATT against GAD2", "median seed-adjusted z-score": 0.0588}, {"sequence": "GCACUUAUGCUGAUGAAGATT against ZNF398", "median seed-adjusted z-score": 0.119}, {"sequence": "GGCUCAACGUAUAAGCGAATT against PIP5K1B", "median seed-adjusted z-score": 0.0917}, {"sequence": "GAGACUAUAUCUACAUGAATT against SLITRK3", "median seed-adjusted z-score": -0.564}, {"sequence": "CAGGCUACAGUGAACAGAATT against GNL1", "median seed-adjusted z-score": 0.154}, {"sequence": "GAUUUUCACUUGCAACUCATT against PDP2", "median seed-adjusted z-score": -0.0726}, {"sequence": "CCACCCUUCCGAGACAUGATT against TOP3B", "median seed-adjusted z-score": "-1.11 (active)"}, {"sequence": "GUUGUUCCUUUGUAUCCAATT against DHX32", "median seed-adjusted z-score": -0.12}]}]}
